# Only some compounds are listed: those with a hit (about 3% of all), similar ones and a draw of the others.
# p53null 32C kill: kills p53 null cells at the permissive temperature. Potency, µM (top dose mostly 46.1 µM), inactives show top-dose activity change, negative = cytotoxicity, hits mostly cytotoxic. hit rate 0.62% among 55,000. H1299-neo p53 null cells, ATP luminescence, 24 h, 32C;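 further: potency means the concentration at half of the fitted maximal effect; 0% = DMSO only and -100% = full killing by 100 µM tamoxifen; nearly all actives have a fitted effect of over 55% in size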
#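 ATP-content luminescence in p53-null H1299-neo cells after 24 h compound exposure (up to 46 uM) at 32C permissive temperature; 0% and 100% killing set by DMSO and 100 uM tamoxifen; Hill-equation AC50.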
# OvCa metastasis: blocks SKOV3ip1 adhesion and invasion in omental model | AID 1963576 | SKOV3ip1-GFP adhesion/invasion on 3D omental model, fluorescence | hit rate 0.1% among 46,000 | Potency, µM (series often up to 45.8 µM), inactives show at the top dose activity change, negative = inhibition, most hits filed as inhibitors;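 further: potency means the concentration at half of the fitted maximal effect; plate controls were DMSO wells for no effect and tomatine positive control wells for full effect; nearly all actives have a fitted effect of over 65% in size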
#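 qHTS, 4-pt dose (0.36-46 umol/L); SKOV3ip1-GFP, 1,200 cells/well, no FBS; primary omental fibroblast/mesothelial co-culture 48 h pre-grown; 2 h RT + 16 h 37 C; PBS wash, 4% PFA; GFP count 488/509 nm.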
# S16 F2sN tox: toxic to S16 Pmp22-F2sN Schwann cells. Potency, µM (series often up to 57.5 µM), for inactives: top-dose activity change, negative = cytotoxicity, most hits filed as cytotoxic. hit rate 0.48% among 43,000. S16 Pmp22-F2sN Schwann cells viability, CellTiter-Glo, 24 h; further: potency means the concentration at half of the fitted maximal effect; on the % scale 0 is the no-effect control and ±100 the full control effect; nearly all actives have a fitted effect of over 65% in size
#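 Luminescence from CellTiter-Glo, read by CCD camera after a 15 min room-temperature incubation, served as the viability signal. Reporter Schwann cells (S16 Pmp22-F2sN) had been treated with pin-transferred compounds for 24 h at 37C.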
# p53null 39C kill: kills p53 null cells at the nonpermissive temperature; H1299 p53-null (neo) cells, 39C, ATPlite viability, 24 h; Potency, µM (top dose mostly 46.1 µM), inactives show at the top dose activity, negative = cell killing, actives largely listed as cytotoxic; hit rate 0.97% among 55,000; AID 904;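 further: potency means the concentration at half of the fitted maximal effect; 0% = DMSO only and -100% = full killing by 100 µM tamoxifen; nearly all actives have a fitted effect of over 50% in size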
#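 Cells seeded at 600/well, 37C overnight. Compound added (up to 46 uM), plates shifted to 39C for 24 hr. ATPlite added, luminescence read after 20 min at room temperature.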
# pS6 MEF inh: inhibitors of mTORC1 signaling in Tsc2-/- p53-/- MEF cells. AID 493208. Tsc2-/- p53-/- MEF, phospho-rpS6 immunofluorescence/PI, 24 h. Potency, µM (doses to about 38.3 µM), without a hit: at the highest dose activity change, negative = inhibition, usual class: inhibitors. hit rate 0.78% among 44,000;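 further: potency means the concentration at half of the fitted maximal effect; plate controls were DMSO for no effect and rapamycin for full effect; nearly all actives have a fitted effect of over 50% in size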
#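 Immunofluorescence of rpS6 phosphorylation in Tsc2-/-, p53-/- MEFs after 24 h compound exposure, normalized to propidium iodide signal. Activity is expressed as % positive cells, thresholded with 7.5 nM rapamycin.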
# PMP22 txn prim: modulates PMP22 transcription in S16 Schwann cells; S16 Pmp22-F2sN Schwann cells (luciferase reporters placed in the Pmp22 gene), FLuc/NLuc coincidence luminescence, 24 h; Potency, µM (series often up to 57.5 µM), for inactives: at the top dose activity change, negative = inhibition, hits mostly inhibitors; hit rate 2% among 43,000; active means clear falling dose curves in both reporters; inconclusive means both reporters move, but less clearly or upward; inactive means either reporter flat; the % is the NLuc reporter signal; further: potency means the concentration at half of the fitted maximal effect; on the % scale 0 is the no-effect control and ±100 the full control effect
#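 Transcriptional readout in edited S16(c9) cells: two luciferases reported from the Pmp22 locus, measured in turn after 24 h compound incubation.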
# NLuc sat counter: counter-screen for PMP22 expression modulators: NanoLuc inhibition, saturating substrate; Potency, µM (doses to about 57.5 µM), inactives show top-dose activity change, negative = inhibition, most hits filed as inhibitors; shares compounds with PMP22 txn prim; hit rate 4% among 690; Secreted NLuc enzyme (filtered S16 cell medium), Nano-Glo luminescence; further: potency means the concentration at half of the fitted maximal effect; on the % scale 0 is the no-effect control and ±100 the full control effect
# NLuc Km ctr: counter-screen for PMP22 expression modulators: NanoLuc inhibition at Km | shares compounds with PMP22 txn prim | AID 1508639 | Potency, µM (series often up to 57.5 µM), without a hit: top-dose activity change, negative = inhibition, usual class: inhibitors | secreted NLuc enzyme, coelenterazine luminescence, Km conditions | hit rate 5% among 690; further: potency means the concentration at half of the fitted maximal effect; on the % scale 0 is the no-effect control and ±100 the full control effect
# FLuc counter: counter-screen for PMP22 expression modulators: firefly luciferase inhibition | shares compounds with PMP22 txn prim | purified P. pyralis FLuc, luminescence, 10 min | Potency, µM (series often up to 57.5 µM), for the others: at the highest dose activity, negative = inhibition, actives largely listed as inhibitors | 690 tested, under 10 active | AID 1508640; further: % of control where 0% means no effect
# Target sequence (P08659 whole entry, looked up): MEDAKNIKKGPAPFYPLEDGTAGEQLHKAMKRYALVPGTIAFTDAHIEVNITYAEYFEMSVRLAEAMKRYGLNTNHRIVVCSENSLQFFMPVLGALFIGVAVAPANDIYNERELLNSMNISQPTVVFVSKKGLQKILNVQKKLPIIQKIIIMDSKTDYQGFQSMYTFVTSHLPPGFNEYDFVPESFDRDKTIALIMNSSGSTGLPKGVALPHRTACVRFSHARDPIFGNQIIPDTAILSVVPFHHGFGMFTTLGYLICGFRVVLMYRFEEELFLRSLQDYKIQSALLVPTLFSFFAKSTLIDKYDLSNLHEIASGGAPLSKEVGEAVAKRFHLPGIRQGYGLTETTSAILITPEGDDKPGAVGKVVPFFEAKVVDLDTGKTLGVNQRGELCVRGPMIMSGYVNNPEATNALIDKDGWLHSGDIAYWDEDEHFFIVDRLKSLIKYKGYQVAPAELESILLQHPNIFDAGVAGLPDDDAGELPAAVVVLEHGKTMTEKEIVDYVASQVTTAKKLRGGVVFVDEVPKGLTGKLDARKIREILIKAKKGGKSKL
# S16 viab conf: S16 Schwann cell cytotoxicity, confirmatory; S16 Schwann cells viability, CellTiter-Glo ATP luminescence, 24 h; Potency, µM (doses to about 57.5 µM), inactives show at the highest dose activity change, negative = viability loss, usual class: cytotoxic; hit rate 7% among 690; AID 1508641; shares compounds with PMP22 txn prim; further: potency means the concentration at half of the fitted maximal effect; on the % scale 0 is the no-effect control and ±100 the full control effect
# PMP22 txn cnf: PMP22 transcription modulation, confirmatory; shares compounds with PMP22 txn prim; Potency, µM (doses to about 57.5 µM), without a hit: at the top dose activity change, negative = inhibition, hits mostly inhibitors; hit rate 22% among 690; S16 Schwann cells Pmp22-F2sN, dual luciferase, 24 h; active means clear falling dose curves in both reporters; inconclusive means both reporters move, but less clearly or upward; inactive means either reporter flat; the % is the FLuc reporter signal; further: potency means the concentration at half of the fitted maximal effect
# PMP22 prot conf: rat PMP22 protein level modulation, confirmatory. S16 Schwann cells Pmp22-HiBiT, luminescence, 48 h. Potency, µM (doses to about 27.9 µM), for inactives: at the top dose activity change, negative = inhibition, hits mostly inhibitors. AID 1508647. shares compounds with PMP22 txn prim. 95 tested, under 10 active
# * hit, by the source's call; i = inactive; ? = inconclusive; / = not tested or not shown. Unless noted, the call rests on the fitted dose curve; in most records, active means well fitted curve in the direction sought with a large enough effect; inconclusive means small, poorly fitted or top-dose-only effect, or another doubt; inactive means no such curve, though single readings can be large; an effect the other way counts as inactive or inconclusive.
SMILES,p53null 32C kill,OvCa metastasis,S16 F2sN tox,p53null 39C kill,pS6 MEF inh,PMP22 txn prim,NLuc sat counter,NLuc Km ctr,FLuc counter,S16 viab conf,PMP22 txn cnf,PMP22 prot conf
CCOC(=O)c1c(NC(=O)c2nc(S(C)(=O)=O)ncc2Cl)sc(C(C)=O)c1C,-9%,?,?,23%,3.7µM*,4.3µM*,?,?,-10%,14µM*,3.4µM*,?
Cc1ccc(N(CC(=O)N2CCN(c3cccc(Cl)c3)CC2)S(=O)(=O)c2c(C)noc2C)cc1,12%,4%,-19%,9%,-8%,?,/,/,/,/,/,/
c1ccc(-c2cc(-c3ccccc3)c3c(n2)-c2ccccc2OC3)cc1,/,i,24%,/,1%,7%,/,/,/,/,/,/
COc1ccc(C)cc1Nc1c2c(nc3ccccc13)CCC2,-10%,0%,-15%,16µM*,?,11µM*,?,-19%,2%,-7%,?,/
CC1=C(C(=O)Nc2ccccc2)C(c2ccc(F)cc2)n2nc(SCc3cc(C)ccc3C)nc2N1 (stereo unspecified),-8%,36%,3%,14%,0%,2%,/,/,/,/,/,/
CCOc1ccc2nc(NC(=O)c3nc(SC(C)C)ncc3Cl)sc2c1,-13%,i,?,-29%,-2%,18µM*,-6%,-3%,-12%,-21%,?,/
COc1ccc(-c2nc3c(C#N)c[nH]n3c2NC2CCCC2)cc1,-7%,1%,22µM*,-10%,0%,15µM*,?,?,-16%,12%,?,/
CCOC(=O)C1CCN(C(=O)c2ccc3c(=O)n4nc(Nc5ccccc5)sc4nc3c2)CC1,-9%,i,4%,23%,-5%,5.3µM*,?,?,?,6%,-23%,/
CCC(=O)C1=C(c2cccc([N+](=O)[O-])c2)N(C(=O)CC)n2c(nnc2C2CCCCC2)S1,-3%,?,?,5%,-3%,8.4µM*,-7%,4%,7%,-23%,11µM*,?
CC(NC(=O)c1cccc(Nc2nc3ccccc3n3nnnc23)c1)c1ccccc1 (stereo unspecified),-3%,-8%,?,-17%,-15%,11µM*,-1%,5%,4%,17µM*,?,/

# Screens from PubChem BioAssay.
